Pf growth 48h – inhibits P. falciparum growth in the first generation, 48 h; 310,000 compounds, 5.9% hits; P. falciparum luciferase growth in erythrocytes, 48 h; Potency, µM (titrated, usually from 28.7 µM), for the others: top-dose activity change, negative = inhibition, most hits filed as inhibitors; note: potency is the fitted concentration of half-maximal effect; % is set by controls: 0 for no effect and ±100 for the full control effect
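Firefly luciferase activity from engineered P. falciparum reports growth; inhibitors lower the luminescent signal. Cultures contained 2% hematocrit erythrocytes at 0.1% final parasitemia.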
SARS PLpro yeast – blocks SARS-CoV papain-like protease in a yeast assay; 330,000 compounds, 0.19% hits; Potency, µM (titrated, usually from 32.9 µM), for inactives: top-dose activity, positive = growth rescue, actives largely listed as activators; S. cerevisiae expressing SARS-CoV PLpro, growth rescue; AID 485353; calls by dose curve; note: potency is the fitted concentration of half-maximal effect; 0% is about no effect; nearly all actives have a fitted effect of over 55% in size
NS1 function inh – blocks influenza NS1 protein function; Potency, µM (top dose mostly 46.1 µM), for the others: top-dose activity, positive = more growth; AID 2326; 270,000 compounds, 0.4% hits; calls by dose curve; note: potency is the fitted concentration of half-maximal effect; actives are rising curves; nearly all actives have a fitted effect of over 50% in size
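S. cerevisiae expressing influenza A NS1, grown in glucose, washed, then diluted 1:100 into pH 6.0 -URA galactose medium with 23 nl compound. Growth recovery read as OD600; NS1-free strain serves as control.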
Cycloheximide cs – affects cycloheximide protein synthesis inhibition readout, counter-screen; max response, %; 300,000 compounds, 12% hits; cell reporter, cycloheximide protein synthesis inhibition counterscreen; in the data active = max response mostly above about 13%, no sharp cut-off; inactive = mostly below about 14%; note: read at 38.3 µM for the half of the compounds with a filed dose; 0% is about no effect
Pf growth 96h – P. falciparum growth inhibition at 96 hours; P. falciparum luciferase reporter growth, 96 h; Potency, µM (series often up to 28.7 µM), for inactives: top-dose activity change, negative = inhibition, most hits filed as inhibitors; 320,000 compounds, 6.9% hits; note: potency is the fitted concentration of half-maximal effect; % is set by controls: 0 for no effect and ±100 for the full control effect
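Erythrocytes infected with luciferase-expressing P. falciparum were dispensed at 2% hematocrit and 0.05% parasitemia (final), then incubated with compounds 96 hours at 37 C in 5% CO2. Luminescence after detection reagent addition reported growth.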
Shiga inhibitor – Shiga toxin inhibition; Vero cells, Shiga toxin protein synthesis inhibition reporter; inhibition, % at 38.7 µM; 290,000 compounds, 9.2% hits; AID 2315; in the data active = inhibition mostly above about 28%, no sharp cut-off; inactive = mostly below about 43%; note: 0% is about no effect
An asterisk follows results filed as active; ? = inconclusive; / = no result shown. Most compounds without a hit are left out; they make up all but 21% or so of the library. Unless noted, calls come from the whole dose curve; as a rule, active = well fitted inhibition curve with a large enough effect; inconclusive = small, poorly fitted or top-dose-only effect, or another doubt; inactive = no such curve, though single readings can be large or run the other way.

SMILES | Pf growth 48h | SARS PLpro yeast | NS1 function inh | Cycloheximide cs | Pf growth 96h | Shiga inhibitor
O=C1NC(c2ccccc2Br)=N/C1=C\c1ccco1 | ? | -3% | -5% | 48* | 0% | 125*
COC(=O)c1[nH]c2cc(OC)ccc2c1NC(=O)CCN1CCCC(C)(C)C1 | 1% | 3% | 11% | -5 | 1.7µM* | -19
O=c1nc(Nc2ccc(Br)cc2)sc2ccc([N+](=O)[O-])cc12 | ? | 0% | 6% | -2 | 13% | 5
O=C1c2ccccc2NC2CCCCCN12 (stereo not given) | -16% | -10% | -2% | 5 | ? | 2
CCN(CC)C(=O)CSc1nc2ccccc2c(=O)n1CC | / | 4% | -13% | -5 | ? | -12
C/C(=N\NC(=O)c1ccccc1Br)c1ccc(N2CCOCC2)cc1 | -14% | 15% | / | 10 | 8% | 35
CC1CCN(C(=O)Cn2nnc(-c3ccc([N+](=O)[O-])cc3)n2)CC1 | 47% | -4% | 2% | 3 | 15µM* | 14
CCCSc1nnc(NC(=O)c2ccco2)s1 | 218% | -5% | / | 24* | 36% | 109*
COC(=O)c1ccc(OC)c(CSc2nnc(-c3ccc(C)cc3)o2)c1 | / | / | 2% | / | / | /
C=CCOn1c(=O)c(-c2ccc(OCC)cc2)[n+]([O-])c2ccccc21 | -25% | -2% | 3% | 9 | 0% | 15
CN(C(=O)COC(=O)c1nn(C)c(=O)c2ccccc12)c1c(N)n(Cc2ccccc2)c(=O)[nH]c1=O | -11% | -2% | / | / | 22% | /
c1ccc(-c2ccccn2)nc1 | -10% | -1% | -5% | -3 | -11% | -14
CCN(CC)CCN(C(=O)C1=COCCO1)c1nc2ccc(C)cc2s1 | 0% | 3% | 1% | 18* | -10% | 35*
C=CCNC(=S)Nc1c(C(=O)OC)[nH]c2cc(OC)ccc12 | -3% | 1% | 5% | 19* | 28% | 30
C=CCOC(=O)C1C(=O)CC(C)(O)C(C(=O)OCC=C)C1c1ccc(N(C)C)cc1 (stereo not given) | -7% | 2% | / | -3 | ? | -7
CCOC(=O)c1cnc2c(ccc3ccccc32)c1NCCO | 14% | -11% | -15% | 12 | ? | 38*
O=[N+]([O-])c1ccc(-c2cc(-c3ccc(Cl)cc3)n[nH]2)cc1 | 111% | 3% | -12% | 24 | 116% | 39*
c1cncc(-c2noc(C34CC5CC(CC(C5)C3)C4)n2)c1 | ? | 0% | -32% | 22* | 1% | 36*
COC(=O)c1ccc2c(c1)NC(=O)CS2 | 12µM* | 1% | / | -2 | -1% | -3
CCS(=O)(=O)N1CCN(C(=O)c2cccc3ccccc23)CC1 | -26% | 8% | -7% | -3 | -15% | /
Cc1cc(Cl)ccc1OC(C)C(=O)OCC(=O)c1ccc[nH]1 (stereo not given) | / | -4% | / | / | / | /
NN/C(=C\[N+](=O)[O-])Nc1ccc(Cl)cc1 | -12% | -2% | -3% | 13 | 17% | 40
CC(C)OC(=O)CC(=O)CSc1nc2c(c(-c3cccs3)c1C#N)CCC2 | 10% | 17% | 30% | -1 | -3% | 8
CCCOc1ccc(-c2nc3c(c(=O)[nH]c(=O)n3Cc3ccccc3)n2CCO)cc1OCC | ? | 1% | 3% | -6 | ? | -17
COc1cccc(C2C3=C(N=c4s/c(=C\c5ccc(O)cc5)c(=O)n42)c2ccccc2CC3)c1OC (stereo not given) | ? | 22% | 15% | -1 | 13µM* | -10
CSc1ccccc1OCc1cc(C(=O)NCCn2nc(C)cc2C)no1 | ? | -2% | -23% | 11* | 8% | 6

Assay outcomes from PubChem BioAssay.
